From PubChem BioAssay
Only some compounds are listed: those with a hit (about 5.9% of all), similar ones and a draw of the others.
HepG2 viability – counter-screen for TGF-b inhibitors: cytotoxicity in HepG2 cells. HepG2 CAGA-GFP viability, ATP luminescence, 18 h. AID 588856. hit rate 0.76% among 410,000. Potency, µM (highest dose often 46.1 µM), for inactives: at the top dose activity change, negative = cytotoxicity, hits mostly cytotoxic
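CellTiter-Glo luminescence gave cytotoxicity after 18 hours at 37 degrees C. The cells were HepG2 CAGA-GFP in 1% FBS DMEM, stimulated with 500 pg/mL TGF-beta after compound addition. %Activity was normalised to no-cell wells (complete cell-killing) and DMSO (no toxicity), and curves were fitted and classified.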
ATXN2 expr inh – ATXN2 expression inhibition; HEK-293 ATXN2-luciferase reporter, luminescence, 24 h; Potency, µM (series often up to 57 µM), for inactives: at the top dose activity change, negative = inhibition, actives largely listed as inhibitors; hit rate 0.72% among 360,000; AID 1745845; note: % is set by controls: 0 for no effect and ±100 for the full control effect; nearly all actives have a fitted effect of over 55% in size
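ATXN2-luciferase reporter cells (luciferase flanked by upstream and downstream ATXN2 gene portions) were treated 24 h at 37 °C with compounds at up to 57 uM. SteadyGlo luminescence gave expression; GF-AFC fluorescence gave viability.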
KB-3-1 tox – KB-3-1 parental cell cytotoxicity; KB-3-1 viability, CellTiter-Glo ATP luminescence, 72 h; Potency, µM (doses to about 46.1 µM), actives largely listed as cytotoxic; hit rate 1.4% among 400,000; AID 1347075; note: % is set by controls: 0 for no effect and ±100 for the full control effect; nearly all actives have a fitted effect of over 60% in size
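Multi-concentration cytotoxicity screen in KB-3-1 cells grown in DMEM lacking phenol red with 10% FBS. After 72 h at 37 °C with compound, ATP-dependent luminescence was recorded.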
TGFb SMAD3 inh – TGF-b pathway inhibition; AID 588855; hit rate 1.2% among 410,000; HepG2 CAGA-GFP TGF-b/SMAD3 reporter, GFP fluorescence, 18 h; TGF-beta stimulated, 500 pg/mL final; Potency, µM (highest dose often 46.1 µM), for inactives: at the top dose activity, negative = inhibition, hits mostly inhibitors; note: % is set by controls: 0 for no effect and ±100 for the full control effect; nearly all actives have a fitted effect of over 65% in size
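Smad-responsive CAGA-GFP expression was quantified in HEPG2 cells exposed to compounds and 500 pg/mL final TGF-beta for 18 h at 37 degrees C; unstimulated wells defined full inhibition.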
S2 tox – cell viability loss in ATXN counter-screen. Potency, µM (doses to about 56.7 µM), hits mostly cytotoxic. S2 cells (HEK-293 line with an ATXN2-luciferase reporter) viability, CellTiter-Fluor protease fluorescence, 24 h. hit rate 0.49% among 400,000; note: nearly all actives have a fitted effect of over 40% in size
KB-V1 MDR tox – KB-V1 MDR subline cytotoxicity; hit rate 3.4% among 400,000; AID 1347076; KB-V1 MDR cells viability, CellTiter-Glo, 72 h; Potency, µM (top dose mostly 46.1 µM), hits mostly cytotoxic; note: % is set by controls: 0 for no effect and ±100 for the full control effect; nearly all actives have a fitted effect of over 60% in size
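KB-V1, DMEM (no phenol red) + 10% FBS; cpd pin-transferred, titration series; 72 h, 37 degrees C; CellTiter-Glo, luminescence. Data normalized, curve-fit.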
Active calls of the source: *; i = inactive; ? = inconclusive; . = not tested or not shown. Calls come from the whole dose curve; as a rule, active = well fitted curve in the direction sought with a large enough effect; inconclusive = small, poorly fitted or top-dose-only effect, or another doubt; inactive = no such curve, though single readings can be large; an effect the other way counts as inactive or inconclusive. Potency is the fitted concentration of half-maximal effect.

SMILES | HepG2 viability | ATXN2 expr inh | KB-3-1 tox | TGFb SMAD3 inh | S2 tox | KB-V1 MDR tox
CC1CCN(S(=O)(=O)c2cc(C(=O)NCc3ccccc3)n(C)c2)CC1 | -6% | 6% | i | -58% | i | i
Cc1cccc(OCc2cc(-c3ccccc3)no2)c1C | 4% | . | i | 1% | i | ?
COc1cc(OC)c2nc(-c3cc4c(c(OC)c3)OCCN(C(=O)C(C)c3n[nH]c(=O)c5ccccc35)C4)cc(C)c2c1 (stereo not given) | . | . | . | . | i | .
O=C(c1ccccc1)c1ccc(N2CCOCC2)cc1 | -1% | 17% | i | 4% | i | i
COc1cccc(CNC(=O)c2nn(-c3ccccc3Cl)nc2CO)c1 | -16% | . | . | -1% | . | .
CC(C)Cn1c(SCC(=O)N2CC(=O)Nc3ccccc32)nc2ccccc21 | 15% | -3% | i | 4% | i | 10µM*
CCCCCCCCC(=O)N/N=C(\C)c1ccc(O)cc1O | -23% | 18µM* | i | ? | ? | ?
COc1cc(/C=N/NC(=O)COc2cccc(F)c2)ccc1OS(=O)(=O)c1ccc(C)cc1 | -9% | 17% | ? | ? | i | 5.8µM*
COc1ccccc1NS(=O)(=O)c1cccc(NC(=O)Nc2ccc(Cl)cc2)c1 | 13µM* | ? | ? | ? | ? | ?
Nc1ccc(CC(N)c2csc(Nc3nncc4ccccc34)n2)cc1 (stereo not given) | -30% | -24% | ? | ? | i | 23µM*
O=C(NCCCN1CCc2ccccc2C1)Nc1ccc(Cl)cc1 | -57% | 3% | i | -16% | i | 15µM*
CCOC(=O)C1CCN(C(c2cc3ccc(C)c(C)c3[nH]c2=O)c2nnnn2C2CCCCC2)CC1 (stereo not given) | 6% | 7% | i | -12% | ? | 16µM*
NC(=S)NN=C1Cc2cccc3cccc1c23 | -20% | -11% | 1.3µM* | ? | i | 1.3µM*
CCOc1cccc(C2C(C(=O)c3ccc(C)o3)=C(O)C(=O)N2Cc2ccccc2)c1 (stereo not given) | 3% | 7% | i | 2% | i | 8.2µM*
C=CCn1nc([N+](=O)[O-])nc1Sc1cccc2cccnc12 | 5.6µM* | 22µM* | ? | 3.2µM* | . | 8.2µM*
Cc1c(C(=O)N2CC3CCC2C3)sc2ncnc(NCCc3ccccn3)c12 (stereo not given) | . | . | . | . | i | .
CCc1ccc(C(=O)COC(=O)C(Cc2c[nH]c3ccccc23)NC(=O)c2ccc(Br)cc2)cc1 (stereo not given) | -20% | 13% | i | -43% | i | i
Cc1cc(N2CCN(c3cc(Cl)ccc3C)CC2)n2nc(-c3ccccc3)nc2n1 | -5% | -6% | i | 28% | i | i
COc1cc(OC)c2c(-c3cccc(-c4ccc(O)cc4)c3)cc(=O)oc2c1 | -19% | ? | 16µM* | ? | i | ?
Cc1cc(C)c2nc(C(F)(F)F)nc(NCCCN3CCOCC3)c2c1 | -46% | -23% | ? | 3% | i | 3.7µM*
COc1cccc(C2NC(=O)c3n[nH]c(-c4cccs4)c32)c1 (stereo not given) | -2% | 1% | i | -13% | i | i
Cc1cccc(C)c1NC(=O)C1C(c2ccccc2)=Nc2ccccc2N1C(=O)c1cnccn1 (stereo not given) | . | . | i | . | . | i
Cc1csc[n+]1CC(=O)c1ccccc1 | -3% | . | i | 3% | . | i
O=S1(=O)CCOC[C@H](Cc2ccccc2)N1Cc1cccc(C(F)(F)F)c1 | -51% | -14% | i | -26% | i | ?
C=Cc1ccc(Cn2ccn(-c3ccc(F)c(F)c3)c(=O)c2=O)cc1 | -9% | . | . | -4% | . | .
CC(C)c1c(C(=O)N2CCN(CCO)CC2)cnn1-c1nccc(-c2cccs2)n1 | . | . | . | . | i | .
Cc1ccc(S(=O)(=O)N2CCN(C(=O)c3c(C)nn(-c4ccccc4)c3Cl)CC2)cc1 | -2% | -2% | i | 1% | i | 10µM*
O=[N+]([O-])c1ccc2c(c1)c1ccccc1n2CCO | -1% | -6% | ? | -7% | . | 8.2µM*
